# Source: PubChem BioAssay (NCATS)
# Where “and” joins values, the source holds several entries; their conditions need not be identical. Equal values may be shown once. Results filed as inconclusive are left out. Where a call stands in place of a potency, no number is given. Unmarked numbers belong to inactive results. Calls of active or inactive are those of the source. Calls follow the shape of the dose curve; as a rule, active = well fitted inhibition curve with a large enough effect; inconclusive = small, poorly fitted or top-dose-only effect; inactive = flat fitted curve, though single readings scatter.
# Experiments:
# PC15 = test: qHTS profiling for inhibitors of Plasmodium falciparum proliferation (AID 504749); conditions: P. falciparum in erythrocytes, SYBR Green DNA, 72 h; series mostly up to 28.7 µM
# In short: (§1)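 Quantitative HTS: compounds pinned into medium, infected erythrocytes added (0.3% parasitemia, 2.5% hematocrit), 72 h culture at 37 C under 5% CO2. Saponin/Triton lysis with SYBR Green I, overnight RT, then fluorescence read.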
# PC26 = test: as above; conditions: P. falciparum in erythrocytes, SYBR Green DNA, 72 h; series mostly up to 28.7 µM
# In short: as §1
# PC49 = test: as above; conditions: P. falciparum in erythrocytes, SYBR Green DNA, 72 h; series mostly up to 28.7 µM
# In short: as §1
# SC27B = test: as above; conditions: P. falciparum in erythrocytes, SYBR Green DNA, 72 h; series mostly up to 28.7 µM
# In short: as §1
# TAB109 = test: as above; conditions: P. falciparum in erythrocytes, SYBR Green DNA, 72 h; series mostly up to 28.7 µM
# In short: as §1
# TAB113 = test: as above; conditions: P. falciparum in erythrocytes, SYBR Green DNA, 72 h; series mostly up to 28.7 µM
# In short: as §1
# TAB165 = test: as above; conditions: P. falciparum in erythrocytes, SYBR Green DNA, 72 h; series mostly up to 28.7 µM
# In short: as §1
# CRL-7250 [1] = test: Cytotoxic Profiling of Annotated Libraries Using Quantitative High-Throughput Screening (AID 1296008); conditions: Five cell lines viability, CellTiter-Glo ATP luminescence, 48-72 h; max response: stronger effect = lower value
# In short: (§2)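 Compounds were pin-transferred onto cells and incubated 48 or 72 hr at 37 degree Celsius, 95% humidity. CellTiter-Glo was added, plates sat 10 min at room temperature, then ATP-coupled luminescence was imaged as the viability read-out.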
# HEK293 = test: as above; conditions: Five cell lines viability, CellTiter-Glo ATP luminescence, 48-72 h; max response: stronger effect = lower value
# In short: as §2
# HaCat [2] = test: as above; conditions: Five cell lines viability, CellTiter-Glo ATP luminescence, 48-72 h; max response: stronger effect = lower value
# In short: as §2
# KB-3-1 = test: as above; conditions: Five cell lines viability, CellTiter-Glo ATP luminescence, 48-72 h; max response: stronger effect = lower value
# In short: as §2
# NIH3T3 = test: as above; conditions: Five cell lines viability, CellTiter-Glo ATP luminescence, 48-72 h; max response: stronger effect = lower value
# In short: as §2
# CRL-7250 [3] = test: qHTS assay to identify novel small-molecules to repurpose for Merkel cell carcinoma treatment (AID 1296009); conditions: MCC and control cell lines, CellTiter-Glo viability, 72 h; series mostly up to 44.8 µM
# In short: (§3)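 Viability readout: ATP luminescence (CellTiter-Glo) after 72 hr drug exposure at 37 degree celsius. Dose-response format was 8 points for NPC and 11 points for MIPE; data normalized to in-plate controls.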
# HEK293T = test: as above; conditions: MCC and control cell lines, CellTiter-Glo viability, 72 h; at 44.8 µM (top of the series)
# In short: as §3
# MCC-13 = test: as above; conditions: MCC and control cell lines, CellTiter-Glo viability, 72 h; series mostly up to 46 µM
# In short: as §3
# MKL-1 = test: as above; conditions: MCC and control cell lines, CellTiter-Glo viability, 72 h; series mostly up to 46 µM
# In short: as §3
# MKL-2 = test: as above; conditions: MCC and control cell lines, CellTiter-Glo viability, 72 h; series mostly up to 46 µM
# In short: as §3
# HACAT [4] = test: as above; conditions: MCC and control cell lines, CellTiter-Glo viability, 72 h; at 44.8 µM (top of the series) unless noted
# In short: as §3
# MCC-26 = test: as above; conditions: MCC and control cell lines, CellTiter-Glo viability, 72 h; series mostly up to 46 µM
# In short: as §3
# W2 = test: qHTS profiling for inhibitors of Plasmodium falciparum proliferation (AID 504749); conditions: P. falciparum in erythrocytes, SYBR Green DNA, 72 h; series mostly up to 28.7 µM
# In short: as §1
# Also: nearly all actives have a fitted effect of over 60% in size.
# Potency is read from the fitted curve at half-maximal effect.
compound,measurement,setting,value
Oc1ccccc1-c1ccccc1,Potency,PC15,inactive
same,Potency,PC26,inactive
same,Potency,PC49,inactive
same,Potency,SC27B,inactive
same,Potency,TAB109,inactive
same,Potency,TAB113,inactive
same,Potency,TAB165,inactive
same,outcome,CRL-7250 [1],inactive
same,outcome,HEK293,inactive
same,max response,HaCat [2],1.64%
same,max response,KB-3-1,2.06%
same,outcome,NIH3T3,inactive
same,outcome,CRL-7250 [3],inactive
same,outcome,HEK293T,inactive
same,Potency,MCC-13,inactive
same,Potency,MKL-1,inactive
same,Potency,MKL-2,inactive
Cc1cc(SCc2sc(-c3ccc(C(F)(F)F)c(F)c3)nc2C)ccc1OCC(=O)O,outcome,CRL-7250 [1],inactive
same,max response,HEK293,-0.859%
same,outcome,HEK293,inactive
same,outcome,HaCat [2],inactive
same,max response,KB-3-1,-0.392%
same,outcome,KB-3-1,inactive
same,max response,NIH3T3,3.63%
same,outcome,NIH3T3,inactive
same,outcome,CRL-7250 [3],inactive
same,outcome,HACAT [4],inactive
same,outcome,HEK293T,inactive
same,Potency,MCC-13,inactive
same,Potency,MCC-26,inactive
same,Potency,MKL-1,inactive
same,Potency,MKL-2,inactive
CCOP(=S)(OCC)Oc1cc(C)nc(C(C)C)n1,Potency,PC15,inactive
same,Potency,PC26,inactive
same,Potency,PC49,inactive
same,Potency,SC27B,inactive
same,Potency,TAB109,inactive
same,Potency,TAB113,inactive
same,Potency,TAB165,inactive
same,Potency,W2,inactive
same,max response,CRL-7250 [1],1.07%
same,outcome,HEK293,inactive
same,max response,HaCat [2],0.572%
same,max response,KB-3-1,7.03%
same,max response,NIH3T3,-12%
same,outcome,HEK293T,inactive
same,Potency,MCC-13,inactive
same,Potency,MKL-1,inactive
same,Potency,MKL-2,inactive
CCC(=O)C(CC(C)N(C)C)(c1ccccc1)c1ccccc1 (stereo not drawn),max response,CRL-7250 [1],-4.65%
same,Potency,HEK293,30.9 µM (active)
same,outcome,HaCat [2],inactive
same,max response,KB-3-1,-25%
same,max response,NIH3T3,-1.89%
same,outcome,HACAT [4],inactive [at 92 µM]
same,Potency,MCC-13,inactive
CC(=O)Nc1cc([As](=O)(O)O)ccc1O,Potency,PC15,inactive
same,Potency,PC26,inactive
same,Potency,PC49,inactive
same,Potency,SC27B,inactive
same,Potency,TAB109,inactive
same,Potency,TAB113,inactive
same,Potency,TAB165,inactive
same,Potency,W2,inactive
same,max response,CRL-7250 [1],-3.67%
same,max response,HEK293,2.5%
same,max response,HaCat [2],-14.2%
same,max response,KB-3-1,5.7%
same,outcome,NIH3T3,inactive
same,Potency,MCC-13,inactive
same,Potency,MCC-26,inactive
same,Potency,MKL-1,inactive
same,Potency,MKL-2,inactive
O=c1oc2ccccc2c(O)c1C(CC(O)c1ccc(-c2ccc(Br)cc2)cc1)c1ccccc1 (stereo not drawn),max response,CRL-7250 [1],0.6%
same,outcome,HEK293,inactive
same,max response,HaCat [2],4.03%
same,max response,KB-3-1,0.095%
same,max response,NIH3T3,0.0262%
same,outcome,HEK293T,inactive
same,Potency,MCC-13,inactive
same,Potency,MKL-1,inactive
same,Potency,MKL-2,inactive
CCCC1CCCCN1 (stereo not drawn),Potency,PC15,inactive
same,Potency,PC26,inactive
same,Potency,PC49,inactive
same,Potency,SC27B,inactive
same,Potency,TAB109,inactive
same,Potency,TAB113,inactive
same,Potency,TAB165,inactive
same,Potency,W2,inactive
same,max response,CRL-7250 [1],-4.9%
same,max response,HEK293,-7.03%
same,outcome,HaCat [2],inactive
same,max response,KB-3-1,-0.9%
same,outcome,NIH3T3,inactive
same,outcome,HACAT [4],inactive
same,Potency,MCC-13,inactive
same,Potency,MCC-26,inactive
same,Potency,MKL-1,inactive
same,Potency,MKL-2,inactive
O=[N+]([O-])c1cc([As](=O)(O)O)ccc1O,Potency,SC27B,3.55 µM (active)
same,Potency,TAB109,3.16 µM (active)
same,Potency,TAB113,3.16 µM (active)
same,Potency,TAB165,3.55 µM (active)
same,Potency,W2,2.56 µM (active)
same,max response,CRL-7250 [1],-0.161%
same,outcome,HEK293,inactive
same,max response,HaCat [2],-8.07%
same,max response,KB-3-1,-14.1%
same,outcome,NIH3T3,inactive
same,outcome,HEK293T,inactive
same,Potency,MCC-13,inactive
same,Potency,MCC-26,inactive
same,Potency,MKL-1,inactive
N[C@@H](Cc1ccc(N(CCCl)CCCl)cc1)C(=O)O,Potency,PC26,inactive
same,Potency,PC49,inactive
same,Potency,TAB165,11.2 µM (active)
same,Potency,W2,6.75 µM (active)
same,max response,CRL-7250 [1],-7.43%
same,Potency,HEK293,20.9 µM (active)
same,max response,HaCat [2],-1%
same,max response,KB-3-1,-3.99% and -10.4%
same,Potency,MCC-26,inactive
same,Potency,MKL-1,2.66 µM (active) and 2.96 µM (active)
same,Potency,MKL-2,1.33 µM (active) and 469 nM (active)
CCC(C(N)=O)N1CCCC1=O (stereo not drawn),Potency,PC15,inactive
same,Potency,PC26,inactive
same,Potency,PC49,inactive
same,Potency,SC27B,inactive
same,Potency,TAB109,inactive
same,Potency,TAB113,inactive
same,Potency,TAB165,inactive
same,max response,CRL-7250 [1],-0.833%
same,max response,HEK293,-1.93%
same,outcome,HaCat [2],inactive
same,max response,KB-3-1,-5.57%
same,outcome,NIH3T3,inactive
same,outcome,HACAT [4],inactive
same,Potency,MCC-13,inactive
same,Potency,MCC-26,inactive
same,Potency,MKL-1,inactive
same,Potency,MKL-2,inactive
Nc1ccncc1,Potency,PC15,inactive
same,Potency,PC49,inactive
same,Potency,SC27B,inactive
same,Potency,TAB109,inactive
same,Potency,TAB113,inactive
same,Potency,TAB165,inactive
same,Potency,W2,inactive
same,max response,CRL-7250 [1],4.16%
same,max response,HEK293,-0.798%
same,outcome,HaCat [2],inactive
same,max response,KB-3-1,14.9%
same,max response,NIH3T3,2.18%
same,outcome,HACAT [4],inactive
same,Potency,MCC-13,inactive
same,Potency,MCC-26,inactive
same,Potency,MKL-1,inactive
same,Potency,MKL-2,inactive
COC1(CS(=O)c2ccccc2)CCN(CCc2c[nH]c3ccc(F)cc23)CC1 (stereo not drawn),max response,CRL-7250 [1],-22.3%
same,max response,HEK293,-11.2%
same,max response,HaCat [2],-21.9%
same,max response,KB-3-1,-9.1%
same,max response,NIH3T3,-8%
same,Potency,MCC-13,inactive
same,Potency,MCC-26,inactive
same,Potency,MKL-1,inactive
same,Potency,MKL-2,inactive
CC(CCc1ccccc1)NC(C)C(O)c1ccc(O)cc1 (stereo not drawn),Potency,PC49,inactive
same,Potency,SC27B,inactive
same,Potency,TAB113,inactive
same,Potency,W2,4.26 µM (active)
same,max response,CRL-7250 [1],-12.9%
same,max response,HEK293,-17.5%
same,outcome,HaCat [2],inactive
same,max response,KB-3-1,-11.3%
same,max response,NIH3T3,-21.3%
same,outcome,HACAT [4],inactive
same,Potency,MCC-13,inactive
same,Potency,MCC-26,inactive
same,Potency,MKL-1,inactive
same,Potency,MKL-2,inactive
C[C@@H]1[C@@H](C(=O)C[C@H]2O[C@@H]3O[C@]4(C)CC[C@@H]5[C@H](C)CC[C@@H]([C@H]2C)[C@@]35OO4)O[C@@H]2O[C@]3(C)CC[C@H]4[C@H](C)CC[C@@H]1[C@@]24OO3,Potency,CRL-7250 [1],4.18 µM (active)
same,Potency,HEK293,0.332 µM (active)
same,Potency,HaCat [2],5.26 µM (active)
same,Potency,MCC-26,inactive
same,Potency,MKL-1,14.8 µM (active)
same,Potency,MKL-2,662 nM (active)
